# Results as given in PubChem BioAssay (NCATS).
# Records with an inconclusive call do not appear. A call without a number means that no potency is given here. Calls of active or inactive are those of the source. Calls come from the whole dose curve; as a rule, active = well fitted inhibition curve with a large enough effect; inconclusive = small, poorly fitted or top-dose-only effect; inactive = no such curve, though single readings can be large or run the other way.
# How the values were obtained:
# [1] = system: Zika virus NS2B-NS3 protease (unlinked complex); experiment: Primary screen GU Rhodamine qHTS for Zika virus inhibitors: Unlinked NS2B-NS3 protease assay (AID 1347159); settings: Recombinant ZIKV NS2B-NS3 protease, Rhodamine110 substrate fluorescence; series mostly up to 107 µM; note: nearly all actives have a fitted effect of over 60% in size
# Method in brief: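 A qHTS format was used, with compound concentrations ranging up to 114 microM. Each compound was preincubated with 25 nM NS2B-NS3 protease, and the substrate was then added at 1.5 microM. Curves were fitted with a 4-parameter Hill model.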
# [2] = system: Zika virus NS2B-NS3 protease (linked construct); experiment: Primary screen NINDS Rhodamine qHTS for Zika virus inhibitors (AID 1347160); settings: purified NS2B-NS3 protease, Rhodamine110 substrate fluorescence; series mostly up to 57.1 µM; note: nearly all actives have a fitted effect of over 55% in size
# Method in brief: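 Kinetic fluorescence (Ex 480 nm, Em 540 nm) over 15 min with 1.5 microM Rhodamine110 peptide and 25 nM linked protease.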
Compound,Potency [1],Potency [2]
CCOc1nc(NC(=O)Cc2cc(OC)ccc2OC)cc(N)c1C#N,inactive,inactive
OC(c1ccc(-c2ccc(CN3CCN(Cc4ccncc4)CC3)cc2)c(F)c1)(C(F)(F)F)C(F)(F)F,inactive,inactive
CCOc1cccc(NC(=O)c2ccc(N3CCCC3)c(C(F)(F)F)c2)c1,inactive,inactive
C#CCNCc1cc2cc(OCc3ccccc3)ccc2[nH]1,inactive,inactive
CCOC(=O)N1CCC(N2CCC[C@@H](NC(=O)c3ccccc3C)C2)CC1,inactive,inactive
CCCN(CCc1ccsc1)C1CCc2c(O)cccc2C1 (centres undefined),inactive,inactive
O=c1cc(OCc2ccc(F)cc2)ccn1-c1ccc(OCCN2CCCC2)cc1,inactive,inactive
O=C(CNC(=O)c1cccc(C(F)(F)F)c1)N[C@@H]1CCN(Cc2ccc(Cl)cc2)C1,inactive,inactive
CC(C)=C[C@@H]1[C@H](CO[C@@H]2O[C@H](CO)[C@@H](O)[C@H](O)[C@H]2O)C1(C)C,inactive,inactive
COc1cc(N(C)CCN(C)C)c(N)cc1Nc1nccc(-c2cn(C)c3ccccc23)n1,inactive,inactive
N#CC(CCCN1CCN(/N=C/c2cccnc2)CC1)(c1ccccc1)c1ccccc1,inactive,inactive
Cc1cc2sc(NC(=O)Cc3ccccc3)nc2cc1Cl,inactive,inactive
Cc1ccnc(NC(=O)C(C)c2cccc(C(=O)c3ccccc3)c2)c1 (centres undefined),inactive,inactive
CO[C@@H]1[C@H](O)CCC2(CO2)[C@H]1[C@@]1(C)O[C@@H]1CC=C(C)C (some centres undefined),inactive,inactive
Cn1ncc2cc(-c3cnc(N)c(Cl)c3N3CCC4(CCNC4=O)CC3)ccc21,inactive,inactive
C[C@@]12C(=O)N(c3ccc(C(=O)Nc4cccc5cccnc45)cc3)C(=O)[C@@H]1[C@@H]1C=C[C@H]2C1,inactive,inactive
C=C1C(=O)OC2/C=C(\C)CC/C=C(\C)CC(OC(C)=O)C12 (centres undefined),inactive,inactive
O=C(c1ccc(F)cc1)N1CCCC(c2nc(-c3ccc(F)cc3)no2)C1 (centres undefined),inactive,inactive
Cc1nc(C#Cc2ccnc(Cl)c2)c(C)n1-c1ccc(F)cc1,inactive,inactive

Compound,Potency [1],Potency [2]
CC(C)S(=O)(=O)NC[C@H](C)c1ccc(-c2ccc(CCNS(C)(=O)=O)cc2)cc1,inactive,inactive
COC(=O)c1ccc2c(c1)[nH]c1ncnc(NCCCN3CCCCC3)c12,inactive,inactive
C/C=C\NC(=O)C1NC(=O)C(CC(N)=O)NC(=O)C(NC(=O)C(=O)C(C)CC)Cc2ccc(O)c(c2)-c2cccc3c2NC(=O)C3(O)C1O (centres undefined),inactive,inactive
CC(CCC1(O)OC2CC3C4CC=C5CC(O[C@@H]6O[C@H](CO)[C@@H](O[C@@H]7O[C@@H](C)[C@H](O)[C@@H](O)[C@H]7O)[C@H](O)[C@H]6O[C@@H]6O[C@@H](C)[C@H](O)[C@@H](O)[C@H]6O)CCC5(C)C4CCC3(C)C2C1C)CO[C@@H]1O[C@H](CO)[C@@H](O)[C@H](O)[C@H]1O (some centres undefined),inactive,inactive
CC1OC(=O)C[C@@H]2C(C(=O)O)=CO[C@@H](O[C@H]3O[C@H](CO)[C@@H](O)[C@H](O)[C@H]3O)[C@H]12 (some centres undefined),inactive,inactive
Cn1cc(-c2cnn3c(N)c(Br)c([C@@H]4CCCNC4)nc23)cn1,inactive,inactive
COc1cc(-c2cn(C3CCc4c(F)cccc4N(CC(F)(F)F)C3=O)nn2)ccc1-n1cnc(C)c1 (centres undefined),inactive,inactive
O=C(c1ccccc1)c1c(O)cc(O)cc1O[C@@H]1O[C@H](CO)[C@@H](O)[C@H](O)[C@H]1O,inactive,inactive
COc1nc2ccc(Br)cc2cc1[C@@H](c1ccccc1)[C@@](O)(CCN(C)C)c1cccc2ccccc12,inactive,inactive
C=C1CC2[C@@]3(C)C=CC(=O)C(C)(C)C3=C(O)C(=O)[C@@]2(C)C2(C(=O)OC)C(=O)C(C)OC(=O)[C@@]12C (some centres undefined),inactive,inactive
COc1ccccc1N1CCN(CC[C@@](C)(C(=O)C2CCCCC2)c2ccccc2)CC1,inactive,inactive
CC1=CC2/C=C(\C)CCC(O)C(=O)C(O)CC(=O)C23C(=O)NC(CC(C)C)C3C1C (centres undefined),inactive,inactive
C=C1C(=O)O[C@@H]2/C=C(\CO)CC/C=C(\CO)[C@H](OC(C)=O)C(OC(=O)C(C)CC)C12 (some centres undefined),inactive,inactive
C=C1CC2OC(=O)C(=C)C2C(O)/C=C(\C)CCC1O (centres undefined),inactive,inactive
COC(=O)C[C@H]1C(C)(C)[C@H](OC(=O)c2ccccc2)C2CC3=C4CC(=O)O[C@@H](c5ccoc5)[C@]4(C)CCC3[C@@]1(C)C2=O (some centres undefined),inactive,inactive
CCN1CCN(Cc2ccc(NC(=O)c3ccc(C)c(Oc4ccnc5[nH]ccc45)c3)cc2C(F)(F)F)CC1,inactive,inactive
O=C(Nc1ccc(N(Cc2ccsc2)C(=O)Cn2nnc3ccccc32)cc1)C1CC1,inactive,inactive
Cc1cn(CCN2CCN(c3ccccc3-c3cc(C#N)cc(C(=O)NCCCN4CCCC4)c3)CC2)c2ccccc12,inactive,inactive
